For orientation: inhibition means the change of the read-out against control, counted positive when it falls.

Out of some 300,000 compounds screened, about 3,200 (1.1%) were called active. This excerpt belongs to a sample that is enriched for actives. Unmarked numbers belong to inactive results.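 The calls were made as follows: active = inhibition above the campaign mean inhibition plus 3 SD (cut at about 35% in these data); inactive = the rest.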

Glutathione S-transferase omega-1 (Homo sapiens), sequence (P78417 whole entry, looked up): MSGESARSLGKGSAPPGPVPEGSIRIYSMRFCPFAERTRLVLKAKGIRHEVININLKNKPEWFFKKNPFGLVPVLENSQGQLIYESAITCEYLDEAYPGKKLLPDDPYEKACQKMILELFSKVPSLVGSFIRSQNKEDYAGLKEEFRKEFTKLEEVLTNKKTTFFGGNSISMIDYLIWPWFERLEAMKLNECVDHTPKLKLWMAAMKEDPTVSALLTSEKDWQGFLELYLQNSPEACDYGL

The assay has as its target Glutathione S-transferase omega-1 (Homo sapiens) (UniProt P78417). The assay can be described thus: inhibitors of recombinant GSTO1, primary screen, counter-screen for RBBP9 inhibitor project, biochemical, fluorescence polarization (AID 1974).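 Also: 0% = GSTO1-1 with DMSO and 100% = wells lacking GSTO1-1 enzyme.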 As to conditions: recombinant GSTO1, activity-based probe fluorescence polarization; at 5.96 µM; stronger effect = higher value. On the technique in general: Counterscreens check selectivity or assay interference.
In the case of `CCOC(=O)c1cnc(-c2ccccc2)nc1Oc1ccc(C)cc1`, the inhibition was 2.24%. Turning to `Cc1ccc(C)c(OCC(=O)N2CCN(C(=O)c3ccco3)CC2)c1`, the inhibition is -2.08%. Regarding `CC(C)(C)c1cc(C(=O)N/N=C/c2ccc([N+](=O)[O-])s2)n[nH]1`, the inhibition was 37% (active).

Consider `Cc1c(C)n2c(SCC(=O)N3CCCC3)nnc2[nH]c1=O`, for which the inhibition was 4.38%. On to `C/C(=N\NC(=O)CC(C)C)c1c(C(F)(F)F)[nH]n(-c2nc3ccccc3s2)c1=O`, for which the inhibition is -27.6%. The same measure for `CCc1nnc(NC(=O)CCC(=O)O)s1`: 3.28%; for `CSc1nsc(NC(=O)Nc2ccccc2)n1`: -11%.

As to `CCc1nnc(NC(=O)CSc2nc(SC)ns2)s1`, the inhibition was 47.1% (active). In the case of `O=C(Cc1c(Cl)cccc1Cl)NC1CC1` it was 3.33%.

As for `O=C(CN1C(=O)c2ccccc2C1=O)NCc1ccc(C(=O)O)cc1`, the inhibition was 3.69%.

For `CCN1C(=O)[C@@H]2[C@@H](c3ccc(-c4ccccc4)cc3)N3CCCC[C@@]3(C(=O)OC)[C@@H]2C1=O`, the inhibition was -2.94%. Turning to `CC1=C/C(=N\OS(=O)(=O)c2ccccc2)C=CC1=O`, the inhibition is 49.7% (active). The same measure for `COc1cc(CC(=O)Nc2nc(-c3ccc(F)c(F)c3)cs2)cc(OC)c1OC`: -6.41%. In the case of `O=[N+]([O-])c1ccc(N/N=C/c2ccccc2)cc1`, the inhibition was 2.07%. As for `Cc1cc(Cl)c(S(=O)(=O)Nc2ccc3c(c2)OCCO3)cc1OCC(N)=O`, the inhibition was 35.7% (active). Take `COc1ccc(S(=O)(=O)N2CCCCC2)cc1NC(=O)COc1ccccc1`: the inhibition is -8.4%. The same measure for `CCCC1C(=O)N2C(N(C)C)=Nc3ccc(C)cc3N2C1=O` (stereo unspecified): -1.7%; for `Cc1ccc(S(=O)(=O)C(C#N)c2nc3ccccc3nc2N2CCCC2)cc1C` (stereo unspecified): 51.4% (active); for `CC1(OC(=O)CCc2ccccc2)C(=O)C=C2C=C(c3ccc(C#N)cc3)N(CCc3ccccn3)C=C2C1=O` (stereo unspecified): 27.9%.

Take `Cc1ccc(S(=O)(=O)CC(=O)Nc2sc(C)c(C)c2C(N)=O)cc1`: the inhibition is 0.44%. `COc1ccc(N=C(C)c2sc3ccccc3c2O)cc1`: the inhibition is 3.42%. On to `CCOC(=O)c1c(-c2ccccc2)oc2cc(Br)c(O)c(C=O)c12`, for which the inhibition is 0.6%.

Consider `Cc1cc(C)n2nc(C(=O)OC(C)C(=O)c3cc(C)c(C)cc3C)nc2n1` (stereo unspecified), for which the inhibition was 3.12%. As to `CC1(C)S[C@@H]2[C@H](N=CN3CCCCCC3)C(=O)N2[C@H]1C(=O)O`, the inhibition was 1.77%. Regarding `C#CCOCCOCCOCCNc1nc(N2CCN(C(=O)CCCCCCCCCCNC(=O)Cn3cc(CCCCCN)nn3)CC2)nc(N2CCN(C(=O)CCCCCCCCCCNC(=O)[C@H](CO)n3cc(CCCSC)nn3)CC2)n1`, the inhibition was 4.11%. For the compound `Cc1cc(=O)[nH]c(SCc2ccc(Cl)cc2)n1`, the inhibition was -4.37%.

For the compound `COc1cc(CC(=O)N/N=C/c2ccccc2)c([N+](=O)[O-])cc1OC`, the inhibition is -0.51%. Regarding `O=S(=O)(Nc1ccc(OC(F)(F)F)cc1)c1cccc2nonc12`, the inhibition is 10.2%. Take `Cn1ccsc1=NC(=O)c1cc(S(=O)(=O)N2CCOCC2)ccc1Cl`: the inhibition was -4.31%. On to `O=C(c1ccncc1)N1CCN(S(=O)(=O)c2cc(C(F)(F)F)cc(C(F)(F)F)c2)CC1`, for which the inhibition was 2.8%. Consider `Cc1ccc2nc(NC(=O)CSc3nc(=O)n(CCCN(C)C)c4c3CCC4)sc2c1`, for which the inhibition is -12.3%.

For `COC(C[C@@H](O)C[C@H](O)[C@H](C)OCc1ccccc1)OC`, the inhibition was 3.16%.

Consider `NC(=O)C1CCN(C(=O)c2cn(-c3ccccc3)nc2-c2cccnc2)CC1`, for which the inhibition was 4.31%. Consider `COc1ccc(CN(C)C(=O)CC(c2ccccc2)c2ccccc2)cc1`, for which the inhibition was -5.61%. `O=C(Nc1cc(N2CCOCC2)ncn1)NC1(C(F)(F)F)Oc2ccc(Cl)cc2O1` (stereo unspecified): the inhibition is 57.4% (active). In the case of `O=c1[nH]c2ccccc2n2c(-c3ccccc3)nnc12`, the inhibition was 69.1% (active). `Cc1ccc(Cn2c(=N)c(S(=O)(=O)c3ccc(C)cc3)cc3c(=O)n4ccccc4nc32)cc1`: the inhibition was 1.35%. As for `CCOc1cc(/C=N/NC(=O)c2cccc(S(=O)(=O)N3CCOCC3)c2)ccc1OCC(=O)N(C)C`, the inhibition is 5.36%.

As for `CCn1c(SC(C)C(=O)Nc2ccc(N3CCOCC3)cc2)nnc1-c1ccco1` (stereo unspecified), the inhibition is -7.32%. On to `Cc1cccc(NC(=O)c2ccc(S(=O)(=O)N(C)CC3CCCO3)cc2)c1C` (stereo unspecified), for which the inhibition was -5.06%. For `CC(C)(C)C(=O)OCc1nc(-c2ccc(O)c(O)c2)cs1`, the inhibition was 37.1% (active).

Regarding `CC(=O)N(C)c1ccc(NC(=O)C(F)(F)F)cc1`, the inhibition was 2.55%.

As to `O=c1oc2ccccc2cc1-c1csc(Nc2ccc(O)cc2)n1`, the inhibition is 5.73%. In the case of `CCOc1ccc(CC(=O)NCCS(=O)(=O)N2CCN(c3ccccc3)CC2)cc1`, the inhibition was 2.49%. In the case of `Cc1ccsc1/C=N/NC(=O)Cc1cc(=O)[nH][nH]1` it was 37.2% (active); in that of `COc1ccc(C(=O)NCC(=O)N/N=C/c2ccc([N+](=O)[O-])s2)cc1OC`, 27.8%; in that of `COc1ccc(C(C(=O)NC2CCCCC2)N(C(=O)c2snc(C(N)=O)c2N)c2ccccc2OC)cc1` (stereo unspecified), -5.23%. The same measure for `Cc1cc(C)n2nc(C(=O)OCC(=O)N(CCC#N)c3ccc(F)cc3)nc2n1`: 7.91%. On to `CCC1(CC)C(=O)C2=C3C1[C@H](C(=O)OC)C=C(C(=O)OC)C[C@H]3[C@H]1C(=O)N(Cc3ccccc3)C(=O)[C@H]1[C@H]2C` (stereo partly specified), for which the inhibition was 1.43%. In the case of `CC(C)CCN1CCN=C1N(C)C` it was -2.91%; in that of `COC1=C(N2CCOCC2)C(=O)c2ccccc2C1=O`, 57.8% (active). Regarding `COc1cccc(N(C(=O)C2COc3ccccc3O2)C(C(=O)NC2CCCCC2)c2ccc(O)cc2)c1` (stereo unspecified), the inhibition was 0.47%. `O=C(N/N=C/c1c[nH]c2ccccc12)c1ccccc1O`: the inhibition is -1.35%. The same measure for `CCCCC1=CC2=CC(=O)C(C)(OC(=O)CC)C(=O)C2=CN1CCCOC(C)C` (stereo unspecified): 19.3%.

`COCCNC(=O)Nc1ccc2nc(-c3ccco3)c(-c3ccco3)nc2c1`: the inhibition is 69.1% (active). Consider `O=C(Cc1ccccc1)Nc1cccc(NC(=O)c2ccccc2)c1`, for which the inhibition is -4.68%. With `Cc1cccc(N2CC(C(=O)Nc3ccccc3N3CCCC3)CC2=O)c1C` (stereo unspecified), the inhibition was -3.75%. In the case of `CCn1c(SCC(=O)N/N=C/c2ccncc2)nc2ccccc21` it was -0.27%; in that of `Cc1oc2c(c1C(=O)N1CCOCC1)C(=O)c1ccccc1C2=O`, 49% (active); in that of `O=C(Nc1ccccc1)O/N=C1\CCCCC1c1ccc([N+](=O)[O-])cc1[N+](=O)[O-]` (stereo unspecified), -4.23%. As to `CC1(C)CC(=O)c2ccc(O)cc2O1`, the inhibition was 8.19%. The same measure for `Cc1cccc(NS(=O)(=O)c2cc(Cl)ccc2Cl)n1`: -9.4%; for `O=S(=O)(O)Oc1c[nH]c2ccccc12`: 62.3% (active). Consider `COc1ccc(N2CCN(C(C)=C3C(=O)c4ccccc4C3=O)CC2)cc1`, for which the inhibition was 2.82%.

For the compound `CC1C(=O)Nc2ccccc2N1C(=O)c1c(F)cccc1F` (stereo unspecified), the inhibition is 4.45%. For the compound `CN(C)c1ccc(N/C=C/C(=O)C(F)(F)F)cc1`, the inhibition was 57.6% (active). On to `CCc1ccc(Nc2n[n+](-c3ccccc3)c(-c3cccc(Cl)c3Cl)s2)cc1`, for which the inhibition was 5.75%. As for `Cc1ccc(C)c(-c2nnc(NC(=O)CS(=O)(=O)c3ccccc3)o2)c1`, the inhibition is 9.44%. Consider `O=C(Nc1cc2c3c(c1)CC(=O)N3CCC2)c1ccccc1F`, for which the inhibition was -2.65%. As to `CCOc1ccc(C(C)=O)cc1COC(=O)CN1C(=O)NC2(CCCC2)C1=O`, the inhibition is 10.1%. Consider `CC(=O)c1ccc(-c2ccc(Cn3c(C)nc4cc(N)c(C)nc43)cc2)cc1`, for which the inhibition was 4.41%. As to `CN(C)[C@@H]1C(=O)C(C(N)=O)=C(O)[C@@]2(O)C(=O)C3=C(O)c4c(O)ccc(Cl)c4[C@@H](O)[C@H]3C[C@@H]12`, the inhibition was 69.1% (active).

Regarding `COc1ccc(N2CCN(C(=O)CCNC(=O)c3ccc(Br)cc3)CC2)cc1`, the inhibition was -8.57%. On to `Cc1csc(NC(=O)CSc2nc(=O)n(CCCN(C)C)c3c2CCC3)n1`, for which the inhibition was 10.8%. With `CCN(CC(=O)NCc1cccs1)C(=O)c1ccc(OC)c(S(=O)(=O)N2CCOCC2)c1`, the inhibition is 11.9%.

For the compound `COC(=O)c1ccc(CSc2nnc(NC(C)C)s2)cc1`, the inhibition was -6.8%. For `Cc1cc(C(=O)N/N=C/c2ccccc2[N+](=O)[O-])c(C)o1`, the inhibition was -0.23%.

As to `CSc1nnc(C2CCCN(CC(=O)Nc3ccccc3N3CCOCC3)C2)n1C(C)C` (stereo unspecified), the inhibition was 4.43%.

As to `Cc1nc2c(c(C)nn2-c2ccccc2)c(C)c1C`, the inhibition is 15.1%.

Consider `O=C(Cc1ccc(Cl)cc1)NC(=S)Nc1ccccc1O`, for which the inhibition was -0.02%. Take `CC(=O)N(Cc1cc(=O)[nH]c2ccccc12)c1ccc(C)cc1C`: the inhibition is -13.1%. The same measure for `CC(=O)Nc1ccc(C(=O)Nc2cccc(S(=O)(=O)NC3=NCCC3)c2)cc1`: 0.43%; for `O=C(NCCCc1ccccc1)C1CCC(=O)N(CCc2ccc(Cl)cc2)C1` (stereo unspecified): -1.06%. In the case of `OCC[C@H]1C[C@@H](O)[C@H](O)[C@]2(OCCCc3ccccc32)O1`, the inhibition is -3.33%. In the case of `Oc1c(C=Nc2cccc3nsnc23)ccc2ccccc12` it was 64.1% (active); in that of `Cc1cc(C(=O)N/N=C/c2ccc(O)c([N+](=O)[O-])c2)c(C)n1-c1ccc(F)cc1`, 23.2%.

Consider `CC(C)Oc1ccc(C(CC(=O)N2CCOCC2)C(C)C)cc1` (stereo unspecified), for which the inhibition is 10.3%. As to `CCC1(CC)Cc2ccccc2-c2nc(CCl)[nH]c(=O)c21`, the inhibition is 84.7% (active). In the case of `COCCn1c(SC(C)C(=O)NC2CC2)nnc1-c1cccc(C)c1` (stereo unspecified) it was 12.9%. In the case of `CCOC(=O)N1CCC(NC(=O)CCc2ccccc2)CC1` it was -0.86%.

On to `Cc1ccc(Cn2nnc3c(=O)[nH]c(C4CCN(S(=O)(=O)/C=C/c5ccccc5)CC4)nc32)cc1`, for which the inhibition is -24.4%.

These data come from PubChem BioAssay AID1974 (The Scripps Research Institute Molecular Screening Center, 2009).
